Data taken from PubChem BioAssay.
For some assays here: Entries with a potency or affinity are not part of this list. Activity calls are given as the source filed them. Unless noted, no rule for the calls is given here.

How the values were obtained:
[1] = antimalarial activity against Dd2 strain (AID 2302;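 active = growth inhibition above 50% at the single 2 µM test dose, taken to imply half-maximal potency below 2 µM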;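 also: 0% = DMSO untreated growth and 100% = chloroquine plus artemisinin killed control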); details: P. falciparum Dd2 in RBCs, LDH growth readout, 72 h; at 2 µM; active compounds read high
[2] = HepG2 cytotoxicity, primary screen, cytotoxicity control for P. falciparum antimalarial project, cell-based, ATP luminescence (AID 2303;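 active = inhibition above 50%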;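 also: 0% = DMSO wells and 100% = digitonin-killed cells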); details: HepG2 viability, 24-48 h, at 10 µM, active compounds read high
[3] = target: L-lactate dehydrogenase (Plasmodium falciparum (isolate CDC / Honduras)) (UniProt Q27743); experiment: PfLDH activity inhibition – cell lysate, 3D7 strain, counter-screen for P. falciparum growth inhibition project (AID 2304);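 also: 0% = vehicle and 100% = reference inhibitor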; details: P. falciparum 3D7 crude extract, LDH APAD/NBT absorbance; at 2 µM; active compounds read high
L-lactate dehydrogenase (Plasmodium falciparum (isolate CDC / Honduras)), sequence (Q27743 whole entry, looked up): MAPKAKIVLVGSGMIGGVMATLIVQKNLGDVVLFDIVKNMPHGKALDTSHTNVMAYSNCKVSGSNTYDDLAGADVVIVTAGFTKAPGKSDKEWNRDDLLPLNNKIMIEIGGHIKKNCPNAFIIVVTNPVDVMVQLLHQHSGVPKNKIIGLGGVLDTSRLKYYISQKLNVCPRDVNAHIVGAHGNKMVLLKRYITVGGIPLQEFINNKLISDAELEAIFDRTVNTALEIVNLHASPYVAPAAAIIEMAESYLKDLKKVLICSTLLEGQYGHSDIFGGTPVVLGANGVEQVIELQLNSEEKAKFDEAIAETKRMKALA

[4] = inhibition of 3D7 malaria parasite growth – strain 3D7 (AID 2306);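 also: 0% = DMSO wells and 100% = chloroquine plus artemisinin control wells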; details: P. falciparum 3D7 erythrocytic growth, LDH absorbance, 72 h; at 2 µM; active compounds read high
[5] = target: Calcium-dependent protein kinase 1 (Plasmodium falciparum (isolate 3D7)) (UniProt P62344); experiment: PfCDPK1 kinase inhibitors, biochemical, TCAMS library (AID 1159585; cut-off not given, nearly all actives have IC50 up to about 0.98 µM;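 also: inhibitors leave more ATP so luminescence rises with inhibition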); details: recombinant PfCDPK1, Kinase-Glo ATP depletion luminescence
Calcium-dependent protein kinase 1 (Plasmodium falciparum (isolate 3D7)), sequence (P62344 whole entry, looked up): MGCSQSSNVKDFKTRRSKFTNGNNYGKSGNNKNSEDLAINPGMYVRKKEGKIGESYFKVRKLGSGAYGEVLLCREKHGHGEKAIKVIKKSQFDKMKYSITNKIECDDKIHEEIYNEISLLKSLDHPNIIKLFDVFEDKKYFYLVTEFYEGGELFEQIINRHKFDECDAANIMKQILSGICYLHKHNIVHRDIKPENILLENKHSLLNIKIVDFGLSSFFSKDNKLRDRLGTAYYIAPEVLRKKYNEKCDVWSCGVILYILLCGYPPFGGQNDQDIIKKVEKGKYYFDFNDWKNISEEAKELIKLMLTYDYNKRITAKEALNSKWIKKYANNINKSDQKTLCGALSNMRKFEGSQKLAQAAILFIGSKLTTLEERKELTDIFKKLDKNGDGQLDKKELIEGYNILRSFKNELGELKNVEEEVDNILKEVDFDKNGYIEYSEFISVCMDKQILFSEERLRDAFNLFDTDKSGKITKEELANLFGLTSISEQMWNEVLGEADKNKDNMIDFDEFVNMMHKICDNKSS

[6] = target: Plasmodium falciparum protein kinase 6 (PK6, PF3D7_1337100) (UniProt Q8IDW1); experiment: PfPK6 kinase inhibitors, biochemical, TCAMS library (AID 1159586); details: recombinant PfPK6, Kinase-Glo ATP depletion luminescence
Plasmodium falciparum protein kinase 6 (PK6, PF3D7_1337100), sequence (Q8IDW1 1-305): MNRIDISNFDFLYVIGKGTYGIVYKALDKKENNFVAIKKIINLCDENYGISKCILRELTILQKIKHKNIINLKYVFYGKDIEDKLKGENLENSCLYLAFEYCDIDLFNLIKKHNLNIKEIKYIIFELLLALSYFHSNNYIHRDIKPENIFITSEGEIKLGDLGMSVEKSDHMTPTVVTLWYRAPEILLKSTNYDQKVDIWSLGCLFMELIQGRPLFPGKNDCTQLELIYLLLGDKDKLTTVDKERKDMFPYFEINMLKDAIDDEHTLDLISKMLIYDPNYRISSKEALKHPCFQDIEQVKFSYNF

[7] = target: Protein kinase 7 (PK7), Plasmodium falciparum 3D7 (PF3D7_0213400) (UniProt Q7YTF7); experiment: inhibition of Plasmodium PK7 catalytic activity – biochemical, TCAMS antimalarial set, Kinase-Glo luminescence (AID 1159587); details: recombinant PfPK7, Kinase-Glo ATP depletion luminescence
Protein kinase 7 (PK7), Plasmodium falciparum 3D7 (PF3D7_0213400), sequence (Q7YTF7 1-343): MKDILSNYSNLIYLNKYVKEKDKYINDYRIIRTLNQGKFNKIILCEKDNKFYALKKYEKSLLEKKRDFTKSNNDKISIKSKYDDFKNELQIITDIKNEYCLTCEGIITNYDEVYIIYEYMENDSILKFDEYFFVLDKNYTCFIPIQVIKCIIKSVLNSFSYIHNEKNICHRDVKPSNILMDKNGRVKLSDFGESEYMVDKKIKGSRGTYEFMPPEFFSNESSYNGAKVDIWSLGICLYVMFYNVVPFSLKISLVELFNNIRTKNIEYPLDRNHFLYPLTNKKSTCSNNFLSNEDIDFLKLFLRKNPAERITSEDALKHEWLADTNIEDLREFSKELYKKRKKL

[8] = target: Calcium-dependent protein kinase 4 (Plasmodium falciparum (isolate 3D7)) (UniProt Q8IBS5); experiment: PfCDPK4 kinase inhibitors, biochemical, TCAMS library (AID 1159588; cut-off not given, nearly all actives have IC50 up to about 0.91 µM); details: recombinant PfCDPK4, Kinase-Glo ATP depletion luminescence
Calcium-dependent protein kinase 4 (Plasmodium falciparum (isolate 3D7)), sequence (Q8IBS5 whole entry, looked up): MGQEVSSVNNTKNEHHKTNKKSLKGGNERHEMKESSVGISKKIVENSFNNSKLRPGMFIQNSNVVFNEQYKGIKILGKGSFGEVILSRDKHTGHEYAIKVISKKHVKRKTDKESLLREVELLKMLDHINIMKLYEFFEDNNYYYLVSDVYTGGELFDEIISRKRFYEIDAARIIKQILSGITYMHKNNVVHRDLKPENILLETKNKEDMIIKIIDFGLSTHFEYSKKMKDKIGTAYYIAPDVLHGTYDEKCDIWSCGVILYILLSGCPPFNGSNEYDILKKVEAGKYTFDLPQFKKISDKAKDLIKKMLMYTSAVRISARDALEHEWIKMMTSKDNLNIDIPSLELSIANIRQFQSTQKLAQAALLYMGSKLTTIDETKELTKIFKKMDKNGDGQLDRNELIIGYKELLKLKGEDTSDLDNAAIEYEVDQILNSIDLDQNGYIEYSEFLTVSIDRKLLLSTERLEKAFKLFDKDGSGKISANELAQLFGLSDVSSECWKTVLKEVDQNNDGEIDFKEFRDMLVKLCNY

O=C(Nc1ccc(-c2nc3ccccc3[nH]2)cc1)c1ccc(S(=O)(=O)N2CCCCC2)cc1
active: growth inhibition [4] 95%
inactive: growth inhibition [1] 6% | inhibition [2] 23% | inhibition [3] 2% | outcome [5] | outcome [6] | outcome [7] | outcome [8]

Oc1c(C(Nc2nc3ccccc3s2)c2ccc(OC(F)F)cc2)ccc2cccnc12 (stereo not given)
inactive: inhibition [3] 4% | outcome [5] | outcome [6] | outcome [7] | outcome [8]
active: growth inhibition [1] 85% | inhibition [2] 62% | growth inhibition [4] 92%

CN1CCC(N(Cc2ccc(-c3ccc(C(F)(F)F)cc3)cc2)C(=O)Cn2cc(Cc3cnn(C)c3)c(=O)nc2SCc2cccc(F)c2F)CC1
active: growth inhibition [1] 91% | inhibition [2] 68% | growth inhibition [4] 88%
inactive: inhibition [3] 7% | outcome [5] | outcome [6] | outcome [7] | outcome [8]

CN1CCN(Cc2ccc(-c3ccc4ncnc(Nc5ccc(OCc6ccccc6)cc5)c4c3)o2)CC1
inactive: inhibition [2] 9% | inhibition [3] 2% | outcome [5] | outcome [6] | outcome [7] | outcome [8]
active: growth inhibition [1] 90% | growth inhibition [4] 97%

COc1ccc(-c2cccc(NC(=O)c3cccc(Cl)c3)c2)cc1CN1CCN(C)CC1
active: growth inhibition [4] 101%
inactive: growth inhibition [1] 48% | inhibition [2] 27% | inhibition [3] 1% | outcome [5] | outcome [6] | outcome [7] | outcome [8]

Cc1cccc(-c2cccc3c(NC(=O)N4CCc5cc6nccc(N7CCN8CCC[C@H]8C7)c6cc54)cccc23)n1
active: growth inhibition [1] 68% | growth inhibition [4] 94%
inactive: inhibition [2] 14% | inhibition [3] -6% | outcome [5] | outcome [6] | outcome [7] | outcome [8]

CC1CCC2(CC1)N=C(N)N=C(N)N2OCc1ccc(Br)c2ccccc12 (stereo not given)
inactive: growth inhibition [1] 40% | inhibition [2] 46% | inhibition [3] -4% | outcome [5] | outcome [6] | outcome [7] | outcome [8]
active: growth inhibition [4] 96%

CCCCN(CCCC)CCCCNc1c2ccccc2nc2ccccc12
active: growth inhibition [1] 100% | growth inhibition [4] 100%
inactive: inhibition [2] 36% | inhibition [3] 0% | outcome [5] | outcome [6] | outcome [7] | outcome [8]

CC1(C)C(N(O)C(=O)Nc2ccc(Cl)c(Cl)c2)N(c2ccc(Cl)c(Cl)c2)C(=O)N1CCc1ccccc1 (stereo not given)
inactive: inhibition [2] 10% | inhibition [3] -1% | outcome [5] | outcome [6] | outcome [7] | outcome [8]
active: growth inhibition [1] 93% | growth inhibition [4] 91%

NC(=O)c1ccccc1OCC(=O)Nc1cccc(-c2ccc(-c3nc4ccccc4[nH]3)cc2)c1
active: inhibition [2] 66% | growth inhibition [4] 95%
inactive: growth inhibition [1] 46% | inhibition [3] 4% | outcome [5] | outcome [6] | outcome [7] | outcome [8]

CC(C)n1ncc2c3c(N)nc(N)nc3ccc21
active: inhibition [2] 64% | growth inhibition [4] 98%
inactive: growth inhibition [1] 6% | inhibition [3] -3% | outcome [5] | outcome [6] | outcome [7] | outcome [8]

CN1CCN(c2ccc(-c3nc4c(C(N)=O)c(OCc5cc(Cl)cc(Cl)c5)ccc4[nH]3)cc2)CC1
inactive: inhibition [2] 45% | inhibition [3] -2% | outcome [5] | outcome [6] | outcome [7] | outcome [8]
active: growth inhibition [1] 85% | growth inhibition [4] 100%

CC(C)CCNC(=O)C1Cc2c([nH]c3ccc(Br)cc23)C2(CCN(Cc3ccccc3)CC2)N1 (stereo not given)
inactive: inhibition [3] -3% | outcome [5] | outcome [6] | outcome [7] | outcome [8]
active: growth inhibition [1] 68% | inhibition [2] 100% | growth inhibition [4] 96%

CCOC(=O)c1ccc(NC(=O)N[C@@H](Cc2ccc(O)cc2)C(=O)NC2CCN(Cc3ccc4c(c3)OCO4)CC2)cc1
active: growth inhibition [4] 86%
inactive: growth inhibition [1] 24% | inhibition [2] -1% | inhibition [3] 3% | outcome [5] | outcome [6] | outcome [7] | outcome [8]

CC(CCCCOCCc1ccccc1)NCC(O)c1cc(Cl)c(N)c(Cl)c1 (stereo not given)
inactive: inhibition [2] -5% | inhibition [3] -1% | outcome [5] | outcome [6] | outcome [7] | outcome [8]
active: growth inhibition [1] 95% | growth inhibition [4] 96%

Cc1cccc2sc(N(CCCn3ccnc3)C(=O)C=Cc3cccs3)nc12
active: growth inhibition [4] 91%
inactive: growth inhibition [1] 9% | inhibition [2] -6% | inhibition [3] 2% | outcome [5] | outcome [6] | outcome [7] | outcome [8]

Clc1ccc(-c2[nH]c3ccccc3c2CN2CCC(N3CCCCC3)CC2)cc1
active: growth inhibition [4] 93%
inactive: growth inhibition [1] 15% | inhibition [2] 5% | inhibition [3] 5% | outcome [5] | outcome [6] | outcome [7] | outcome [8]

CC(C)(C)NS(=O)(=O)c1cc(C(=O)N2CCC(CCN3CCC(O)(c4cccc(C(F)(F)F)c4)CC3)(c3cccc(F)c3)CC2)c(Cl)cc1F
inactive: inhibition [2] 15% | inhibition [3] -6% | outcome [5] | outcome [6] | outcome [7] | outcome [8]
active: growth inhibition [1] 55% | growth inhibition [4] 88%

CN(CCN)Cc1cccc(-c2cccc(-c3nc4ccc(C(F)(F)F)cc4[nH]3)c2)c1
inactive: inhibition [2] 22% | inhibition [3] 0% | outcome [5] | outcome [6] | outcome [7] | outcome [8]
active: growth inhibition [1] 98% | growth inhibition [4] 99%

COc1ccc(-c2ccc(CNC3Cc4ccccc4C3)cc2)cc1S(=O)(=O)NCCN1CCCC1
inactive: inhibition [2] 30% | inhibition [3] 3% | outcome [5] | outcome [6] | outcome [7] | outcome [8]
active: growth inhibition [1] 99% | growth inhibition [4] 100%

O=C(NC1CCN(CC2(c3ccccc3)CCCC2)CC1)c1[nH]ncc1Cl
active: growth inhibition [1] 87% | growth inhibition [4] 83%
inactive: inhibition [2] -3% | inhibition [3] 5% | outcome [5] | outcome [6] | outcome [7] | outcome [8]

O=[N+]([O-])c1ccccc1C=NNc1ccnc2ccc(C(F)(F)F)cc12
inactive: growth inhibition [1] 36% | inhibition [2] 6% | inhibition [3] -3% | outcome [5] | outcome [6] | outcome [7] | outcome [8]
active: growth inhibition [4] 100%

CCCCCCCc1c(C)[nH]c2cc(OC)ccc2c1=O
inactive: inhibition [2] 5% | inhibition [3] -5% | outcome [5] | outcome [6] | outcome [7] | outcome [8]
active: growth inhibition [1] 98% | growth inhibition [4] 99%

COc1cccc2c(NN=Cc3ccccc3F)ccnc12
active: growth inhibition [4] 96%
inactive: growth inhibition [1] 37% | inhibition [2] 6% | inhibition [3] 1% | outcome [5] | outcome [6] | outcome [7] | outcome [8]

COc1cc2c(Nc3cccc(NC(=O)c4ccccc4)c3)ncnc2cc1OCCCN1CCOCC1
active: growth inhibition [1] 100% | growth inhibition [4] 101%
inactive: inhibition [2] -14% | inhibition [3] 5% | outcome [5] | outcome [6] | outcome [7] | outcome [8]

O=C(Nc1ccc(Cl)cc1)Nc1ccc(OCC(O)CN2CCCCC2)cc1 (stereo not given)
inactive: growth inhibition [1] 13% | inhibition [2] 18% | inhibition [3] -1% | outcome [5] | outcome [6] | outcome [7] | outcome [8]
active: growth inhibition [4] 83%

COc1cccc(O)c1CN1CCC2(CCCN(Cc3ccc(F)cc3)C2)C1 (stereo not given)
inactive: inhibition [2] 21% | inhibition [3] 1% | outcome [5] | outcome [6] | outcome [7] | outcome [8]
active: growth inhibition [1] 72% | growth inhibition [4] 98%

O=C(NCc1ccco1)c1ccc(S(=O)(=O)c2ccc(Cl)cc2)cc1
inactive: inhibition [2] 6% | inhibition [3] -3% | outcome [5] | outcome [6] | outcome [7] | outcome [8]
active: growth inhibition [1] 95% | growth inhibition [4] 97%

COc1ccc(C(=O)N2CCC3(CC2)C(=O)N(CC(=O)NCC2CCCCC2)CN3c2ccccc2)cc1
active: growth inhibition [1] 99% | growth inhibition [4] 100%
inactive: inhibition [2] 18% | inhibition [3] 3% | outcome [5] | outcome [6] | outcome [7] | outcome [8]

CCCCCN1CCCN(Cc2cccc(NC(=O)c3ccc4ccccc4c3)c2)CC1
active: growth inhibition [4] 86%
inactive: growth inhibition [1] 16% | inhibition [2] 27% | inhibition [3] -5% | outcome [5] | outcome [6] | outcome [7] | outcome [8]

CO/C(=C\C=C\c1cc2cc(Cl)c(Cl)cc2[nH]1)C(=O)NCCCN1CCC(c2ccccc2)CC1
active: growth inhibition [1] 92% | growth inhibition [4] 100%
inactive: inhibition [2] 33% | inhibition [3] -1% | outcome [5] | outcome [6] | outcome [7] | outcome [8]

O=C(Nc1ccc(C(F)(F)F)cc1)c1ccc(S(=O)(=O)NC2CCN(Cc3ccccc3)C2)cc1 (stereo not given)
inactive: growth inhibition [1] 5% | inhibition [2] 42% | inhibition [3] 5% | outcome [5] | outcome [6] | outcome [7] | outcome [8]
active: growth inhibition [4] 101%

C=Cc1cc(NC(=O)N2CCc3cc(OC)c(C(F)(F)F)cc32)cc(-c2cccnc2)c1
active: growth inhibition [4] 92%
inactive: growth inhibition [1] 20% | inhibition [2] 7% | inhibition [3] -2% | outcome [5] | outcome [6] | outcome [7] | outcome [8]

CC1CCCN(Cc2c(O)ccc3c(=O)c(-c4nc5ccccc5s4)c(N)oc23)C1 (stereo not given)
inactive: inhibition [2] 20% | inhibition [3] -2% | outcome [5] | outcome [6] | outcome [7] | outcome [8]
active: growth inhibition [1] 99% | growth inhibition [4] 100%

CCn1cc(C=C2Oc3c(ccc(O)c3CN3CCCCC3)C2=O)c2cc(OC)ccc21
inactive: inhibition [2] -9% | inhibition [3] -1% | outcome [5] | outcome [6] | outcome [7] | outcome [8]
active: growth inhibition [1] 99% | growth inhibition [4] 99%

COc1cc([N+](=O)[O-])ccc1NC(=O)c1cc(Cl)ccc1O
active: growth inhibition [1] 100% | inhibition [2] 92% | growth inhibition [4] 87%
inactive: inhibition [3] 6% | outcome [5] | outcome [6] | outcome [7] | outcome [8]

Cc1onc(-c2ccc(Cl)cc2)c1-c1ccnn1S(=O)(=O)c1ccc(Cl)cc1
inactive: inhibition [2] -3% | inhibition [3] 3% | outcome [5] | outcome [6] | outcome [7] | outcome [8]
active: growth inhibition [1] 99% | growth inhibition [4] 101%

CCC(CCON1C(N)=NC(N)=NC1(C)C)c1ccc(Cl)cc1 (stereo not given)
inactive: inhibition [3] 1% | outcome [5] | outcome [6] | outcome [7] | outcome [8]
active: growth inhibition [1] 95% | inhibition [2] 66% | growth inhibition [4] 94%

CN(CCCCN)Cc1ccc(-c2ccc(Cl)cc2)cc1
inactive: growth inhibition [1] 20% | inhibition [3] 3% | outcome [5] | outcome [6] | outcome [7] | outcome [8]
active: inhibition [2] 96% | growth inhibition [4] 97%

COc1ccc(CN(C)CCCc2ccc(NC(=O)Cc3ccc4nc(-c5ccccc5)ccc4c3)cc2)cc1OC
inactive: growth inhibition [1] -2% | inhibition [2] 10% | inhibition [3] -3% | outcome [5] | outcome [6] | outcome [7] | outcome [8]
active: growth inhibition [4] 98%
